According to PubChem BioAssay (NCI):
About 83,000 compounds went through this panel and 20% of them were active in at least one assay; those are over-represented in the sample as a whole.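 In brief: 96-well plates, 48 h treatment, single concentration, percent growth endpoint.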 Activity calls are given as the source filed them. How the source made its calls: active means growth percent below 10; inactive means the rest.

Tests used:
Experiment in all cases: NCI-60 one-dose screen, 48 h (100 = growth as untreated, 0 = no growth, -100 = all killed)
Settings in all cases: 10 µM
[1] = tested on: HT29 colon
[2] = tested on: SNB-75 CNS
[3] = tested on: SNB-19 CNS
[4] = tested on: U251 CNS
[5] = tested on: PC-3 prostate
[6] = tested on: SK-MEL-5 melanoma
[7] = tested on: UACC-62 melanoma
[8] = tested on: SK-MEL-28 melanoma
[9] = tested on: SK-MEL-2 melanoma
[10] = tested on: SN12C renal
[11] = tested on: UO-31 renal
[12] = tested on: TK-10 renal
[13] = tested on: ACHN renal
[14] = tested on: CAKI-1 renal
[15] = tested on: A498 renal
[16] = tested on: MOLT-4 leukemia
[17] = tested on: LOX IMVI melanoma
[18] = tested on: EKVX NSCLC
[19] = tested on: CCRF-CEM leukemia
[20] = tested on: SR leukemia

Measured: growth

Clc1ccc2c(NCCCNc3nccc(Nc4ccc(Br)cc4)n3)ccnc2c1
active: [1] -80.3% | [2] -93.9% | [3] -8.34% | [4] -98.3% | [5] -33.4% | [6] -100% | [7] -87.9% | [8] -97.2% | [9] -96.7% | [10] -65.1% | [11] -72.3% | [12] -90.4% | [13] -90.6% | [14] -80.4% | [16] -44.6%
inactive: [15] 19.6%

O=C(C[n+]1ccccc1)c1ccc2ccccc2c1
inactive: [1] 92% | [2] 75.1% | [3] 99.5% | [4] 95.3% | [5] 87.8% | [6] 102% | [7] 96% | [17] 99.8% | [18] 88.2% | [10] 93.8% | [11] 74% | [12] 102% | [13] 102% | [14] 96.7% | [19] 95.9% | [16] 96% | [20] 92.1%

CC(=O)OCc1cc(-c2nc3ccccc3[nH]c2=O)nn1-c1ccc(Cl)cc1
inactive: [1] 104% | [2] 98.6% | [3] 89.4% | [4] 100% | [5] 99% | [6] 97.8% | [7] 89.3% | [8] 107% | [9] 100% | [18] 104% | [10] 105% | [11] 98.2% | [12] 119% | [13] 102% | [15] 100% | [19] 97.9% | [16] 87.6% | [20] 105%

COc1ccc(/C(=C2/O[C@@H]([C@H]3COC(C)(C)O3)[C@H]3OC(C)(C)O[C@@H]23)c2cc(OC)c(OC)c(OC)c2)cc1O
inactive: [1] 113% | [2] 24.3% | [3] 27.6% | [4] 61.2% | [5] 29.4% | [6] 61.8% | [7] 82.9% | [17] 47.6% | [18] 101% | [10] 84.5% | [11] 123% | [12] 117% | [13] 49.5% | [14] 111% | [19] 60.8% | [16] 60.5%
active: [20] -13.6%

COc1ccc(Nc2cc(C)nc(NCCCNc3ccnc4cc(Cl)ccc34)n2)cc1
active: [1] -70.2% | [2] -82.5% | [3] 6.85% | [4] -88.8% | [5] 7.12% | [6] -100% | [7] -89.8% | [8] -100% | [9] -94.6% | [10] 1.94% | [11] -73.5% | [12] -83.9% | [13] -93% | [14] -69.6% | [15] -0.29% | [19] -21.9% | [16] -35.1%

COc1ccc(S(=O)(=O)NCCCNc2nccc(-c3c(-c4ccc(F)cc4)nc4sccn34)n2)cc1
inactive: [1] 11% | [2] 49.3% | [3] 99.1% | [4] 50% | [5] 52.9% | [6] 49.5% | [7] 48.5% | [8] 73.5% | [10] 59.5% | [11] 22.1% | [12] 60.5% | [13] 36.5% | [14] 39.4% | [15] 58.5% | [19] 37.6% | [16] 34.4% | [20] 28.3%

Nc1c(C(=O)Nc2ccccc2Cl)sc2nc3c(cc12)C(=O)CCC3
inactive: [1] 40.2% | [2] 52.4% | [3] 51.1% | [4] 73.3% | [5] 37.1% | [6] 32.5% | [7] 47.1% | [8] 57.7% | [9] 35.4% | [10] 56.7% | [11] 68.9% | [12] 64.3% | [13] 57.1% | [14] 20.7% | [19] 19.4% | [16] 86.8% | [20] 42.3%
active: [15] -10.9%

COc1ccc(C(=O)/C=C/c2cc(-c3cc(OC)c(OC)c(OC)c3)n[nH]2)cc1
active: [1] 1.28% | [4] -2.19% | [11] 5.28% | [14] 4.76% | [19] -35.9% | [16] 3.23% | [20] -39.7%
inactive: [2] 43.6% | [3] 47.8% | [5] 20.5% | [6] 57.2% | [7] 52.3% | [8] 79.4% | [9] 70.4% | [10] 25.1% | [13] 58.6% | [15] 62.2%

Cc1cc2c(C)c3cc(C)c(N)cc3nc2cc1N
active: [1] -25.5% | [5] 7.77% | [11] 7.87% | [12] -4.14% | [13] 9.76% | [15] -5.82% | [19] 6.08% | [16] -7.23% | [20] -24.3%
inactive: [2] 21.8% | [3] 18.3% | [4] 14.9% | [6] 19.8% | [7] 24.2% | [8] 38.9% | [10] 12.5% | [14] 14.8%

N#CCCN1C/C(=C/c2ccccc2)C(=O)/C(=C/c2ccccc2)C1
active: [1] -48.5% | [4] -0.696% | [7] 0.851% | [13] 8.94% | [19] -1.14% | [16] 4.56% | [20] -2.02%
inactive: [2] 62.1% | [3] 68% | [5] 41.1% | [6] 29% | [8] 54.2% | [9] 62.3% | [10] 25.3% | [11] 51.6% | [12] 95.6% | [14] 19.1% | [15] 106%

Cc1ccc(NC(=O)Nc2nc3ccccc3s2)cc1NC(=O)Nc1nc2ccccc2s1
inactive: [1] 90.1% | [2] 61.5% | [3] 92% | [4] 77.2% | [5] 44.5% | [6] 79.6% | [7] 86.6% | [8] 101% | [9] 98.5% | [18] 99.1% | [10] 86.9% | [11] 66.8% | [12] 111% | [13] 83.7% | [15] 93% | [16] 82.4% | [20] 55.5%

CCOC(=O)N1C/C(=C/c2ccc(F)cc2)C(=O)/C(=C/c2ccc(F)cc2)C1
active: [1] -58.8% | [4] -65.6% | [5] -25.3% | [6] -59.7% | [7] -56.8% | [8] -37.4% | [10] -43.8% | [11] -55.6% | [12] 2.65% | [13] -28% | [14] -16% | [19] -1.18% | [16] 2.2% | [20] -19.9%
inactive: [2] 56.8% | [3] 39.6% | [9] 21.7%

COc1ccc(-c2nn(-c3cccc(NC(=O)Nc4ccccc4)c3)cc2-c2ccncc2)cc1Cl
inactive: [2] 27.5% | [3] 83.5% | [6] 42.1% | [7] 46.4% | [8] 11.3% | [10] 31.4% | [12] 28.1% | [13] 34.8% | [15] 32.2% | [19] 11.9%
active: [1] -69.6% | [4] -35.8% | [5] 8.81% | [11] -39.9% | [14] -7.47% | [16] -2.67% | [20] -6.06%

COc1ccc(-c2nc3sc(-c4ccccc4)c(-c4ccccc4)n3c2/C=C/C(=O)c2ccccn2)cc1
inactive: [1] 34.7% | [2] 29.1% | [3] 97.1% | [4] 85.4% | [6] 70.9% | [7] 104% | [8] 104% | [9] 67.3% | [10] 86.6% | [11] 66% | [12] 90.7% | [13] 66.2% | [14] 87.1% | [15] 96.1% | [19] 52.4% | [16] 45.7% | [20] 78.4%
active: [5] 3.71%

Clc1ccc(/C=C2\CCCC3=C2N=C2SC=NN2C3c2ccc(Cl)cc2)cc1 (centres undefined)
inactive: [1] 60.7% | [2] 93.2% | [3] 96.5% | [4] 84.6% | [5] 96.3% | [6] 101% | [7] 80.2% | [8] 98.4% | [9] 113% | [10] 104% | [11] 86.5% | [12] 112% | [13] 103% | [14] 106% | [15] 81.7% | [16] 99% | [20] 76.3%

CCCC1(CC(=O)O)OCCc2c1[nH]c1ccccc21 (centres undefined)
inactive: [1] 110% | [2] 65.8% | [3] 128% | [4] 108% | [5] 91.7% | [6] 100% | [7] 93.2% | [9] 114% | [18] 120% | [10] 98% | [11] 86.4% | [12] 113% | [13] 111% | [14] 91% | [15] 106% | [19] 94.1% | [16] 87.3% | [20] 84%

O=C1OCC2=C1C(c1cccc(Cl)c1)c1cc3c(cc1N2CCO)OCCO3 (centres undefined)
active: [1] 2.11% | [4] 0.324% | [6] -8.57% | [15] -18.1% | [19] 6.58%
inactive: [2] 29.2% | [3] 37.4% | [5] 21.3% | [7] 27.9% | [8] 57.7% | [18] 49.4% | [10] 30% | [11] 22.1% | [12] 68.4% | [13] 30.5% | [14] 19.9% | [16] 21.1% | [20] 32.4%
